Source: PubChem BioAssay AID651747 (Johns Hopkins Ion Channel Center, 2012)
The campaign covered roughly 2,400 compounds. About 950 (40%) were called active.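 Rule for the calls: active = thallium flux ratio, averaged over three wells, more than 5 SD below the buffer control mean; inactive = the rest.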 Not all results are given here.

Assay: thallium flux inhibition in non-induced cells, primary screen, counter-screen for KCNK3 inhibitor project, cell-based, non-induced KCNK3 line, FluxOR thallium, triplicate (AID 651747);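 note: host cells are CHO cells without KCNK3 induction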;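 for thallium flux ratio (lower = more inhibition): ratio is peak minus trough fluorescence over baseline then normalized to buffer controls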
Conditions: non-induced KCNK3 parental cells, at 10 µM; hits give low values

Compound | thallium flux ratio (lower = more inhibition)
FC(F)(F)c1cc(-c2ccco2)nc(NCc2ccc(Cl)cc2)n1 | 0.148 (active)
CCOc1ccc(C2c3[nH]c4ccccc4c3CCN2Cc2cccn2-c2ncccn2)cc1 (stereo not given) | inactive
Cc1cc(C)c(S(=O)(=O)c2ccccc2)c(OC(=O)c2c(F)cccc2Cl)n1 | inactive
CCCC(=O)Nc1ccc(Cl)c(NC(=O)c2ccc(Br)o2)c1 | inactive
CCOc1ccccc1Oc1cn[nH]c1-c1ccc(OC)cc1O | inactive
COCCNc1cc(-c2ccccc2)nc2cc(-c3cccc(F)c3)nn12 | 0.13 (active)
O=C(Nc1ccccc1)O/N=C1\CCCCC1c1ccc([N+](=O)[O-])cc1[N+](=O)[O-] (stereo not given) | inactive
Cc1nc(N2CCN(c3ccccn3)CC2)c2c(C)c(C(=O)Nc3ccc(F)cc3)sc2n1 | inactive
COc1ccc(CN(C)C(=O)c2cc(-c3ccc(C)cc3C)nc3ccccc23)c(OC)c1OC | 0.111 (active)
CC(C)c1cc(C(=O)N/N=C/c2ccoc2)c(O)c(C(C)C)c1 | 0.147 (active)
Cc1cccc(NC(=O)c2sc3nc4c(c(-c5ccco5)c3c2N)CCC4)c1 | inactive
Cc1c(C(=O)N2CCCc3ccccc32)sc2nc(-c3ccccc3)cn12 | inactive
FC(F)(F)c1cccc(NC(=S)Nc2cccc(Cl)c2)c1 | 0.128 (active)
FC(F)(F)c1cccc(-c2cc3ccccc3nc2N2CCCC2)c1 | 0.127 (active)
O=C(CNCCC1=CCCCC1)Nc1ccccc1N1CCCCCC1 | inactive
COc1ccccc1NC(=O)CSc1nc2sc(C)c(C)c2c(=O)n1Cc1ccco1 | inactive
Cc1cccc(N(Cc2ccccc2)C(=O)c2ccccc2F)c1 | inactive
CSc1cccc(NC(=S)N(C(C)C)C(C)c2ccccn2)c1 (stereo not given) | inactive
CC(C)CCNC(=O)C(C)N(C(=O)Cn1nnc(-c2ccc(F)cc2)n1)C1CCCC1 (stereo not given) | inactive
COC(=O)c1ccc(COC(=O)C2CCN(S(=O)(=O)c3c(Cl)cccc3Cl)CC2)o1 | inactive
Cc1cccc(-c2nc3ccc(C(=O)NCCN4CCN(C)CC4)cc3nc2-c2cccc(C)c2)c1 | 0.106 (active)
N#Cc1ccc(S(=O)(=O)NCC(=O)OCC(=O)NCCc2ccccc2)cc1 | inactive
COc1cccc(C(=O)NCCSc2ccc(Br)cc2)c1 | inactive

Compound | thallium flux ratio (lower = more inhibition)
Cc1cccc2c1-c1sc(C(=O)NCCCN3CCc4ccccc4C3)cc1CO2 | inactive
COc1ccc(C2Nc3ccccc3C(=O)N2Cc2ccccc2)cc1Cn1nnc2ccccc21 (stereo not given) | 0.144 (active)
COc1ccccc1C(c1nnnn1C(C)(C)C)N1CCN(Cc2ccccc2)CC1 (stereo not given) | inactive
CCC(C)(C)n1nnnc1C(c1cccs1)N1CCN(c2nc3ccccc3s2)CC1 (stereo not given) | 0.156 (active)
Cc1cc(OCCCCOc2ccc(C#N)cc2)ccc1[N+](=O)[O-] | inactive
C=CCN(N=Nc1cccc([N+](=O)[O-])c1)c1cccc([N+](=O)[O-])c1 | inactive
CS/C(=C\C(=O)c1ccco1)Nc1ccccc1Cl | 0.154 (active)
CCCCCCCCCCCCN1C(=O)CSC1c1cccnc1 (stereo not given) | 0.148 (active)
COc1ccc(CC(=O)Nc2nc(-c3ccc(F)c(F)c3)cs2)cc1OC | 0.102 (active)
Cc1nc2ccccc2cc1OCc1ccc(F)cc1 | inactive
Clc1cccc(-c2nc(NCC3CCCO3)c3ccccc3n2)c1 (stereo not given) | 0.129 (active)
COc1ccccc1N1CCN(/N=C\C(Br)=C\c2ccccc2)CC1 | inactive
O=C1c2ccccc2C2=Nc3ccccc3SC(c3ccccc3F)C12 (stereo not given) | 0.125 (active)
O=C(CSc1nc(Nc2ccccc2)nc(N2CCOCC2)n1)Nc1cc(Cl)ccc1O | 0.137 (active)
COc1ccc(CCNC(=O)c2ccccc2OCc2ccccc2)cc1 | 0.153 (active)
S=C(Nc1cccc(Br)c1)N1CCn2cccc2C1c1cccnc1 (stereo not given) | inactive
COc1cc(Cl)c(S(=O)(=O)N2CCN(Cc3ccc4c(c3)OCO4)CC2)cc1Cl | inactive
COC(=O)c1cc(NC2c3ccccc3C(=O)N2c2ccc(Cl)cn2)cc(C(=O)OC)c1 (stereo not given) | inactive
O=C(N/N=C/c1sc(N2CCCCC2)nc1-c1cccs1)c1cccnc1 | 0.155 (active)
CN1CCc2ccccc2C1Cc1ccccc1NC(=O)c1sc2ccccc2c1Cl (stereo not given) | 0.143 (active)
O=C(Nc1ccccc1N1CCCC1)c1ccc2ccccc2c1 | 0.131 (active)
COc1ccc([N+](=O)[O-])cc1-c1nc2ccccc2nc1-c1ccccc1 | 0.129 (active)
CC(=O)Nc1cccc(OCC(=O)/C=C2\N(C)c3ccccc3C2(C)C)c1 | inactive

Compound | thallium flux ratio (lower = more inhibition)
CC(NCc1cccs1)C(=O)Nc1cc(Cl)cc(Cl)c1 (stereo not given) | inactive
C=CCN(C(=O)c1cc(C)cc(C)c1)C1(C(=O)Nc2ccccc2)CCN(C(C)C)CC1 | inactive
Cc1nc(N2CCOCC2)c2c(C)c(C(=O)Nc3ccc(C(F)(F)F)cc3)sc2n1 | 0.152 (active)
Cc1ccc(S(=O)(=O)NCc2cn3ccsc3n2)c(C)c1 | inactive
O=C(Cn1cc(C(=O)c2cccs2)c2ccccc21)NCc1cccs1 | inactive
[O-][n+]1ccc(OCc2ccccc2)cc1 | inactive
Cc1cc(NC(=O)Nc2ccc(Cl)cc2)n(-c2ccccc2)n1 | inactive
CC(Oc1cccc(NC(=O)c2cccs2)c1)C(=O)c1ccccc1 (stereo not given) | inactive
CN(CCC(=O)Nc1cc(S(=O)(=O)N(C)C)ccc1Cl)CC(=O)Nc1ccc(F)cc1 | 0.159 (active)
Cc1ccc(NC(=O)COC(=O)CNC(=O)c2ccc(Cl)cc2Cl)cc1S(=O)(=O)N1CCOCC1 | inactive
C=CCSc1nsc(NC(=O)Nc2cccc(C(C)=O)c2)n1 | inactive
CCc1nc(SCC(=O)NNC(=O)c2ccc(C)cc2)c2ccccc2n1 | inactive
CCc1cc(C(c2ccccc2OC)N2CCOCC2)c(NC(=O)c2ccccc2)s1 (stereo not given) | inactive
CSc1nnc2c(n1)OC(c1ccsc1)N(C(C)=O)c1ccccc1-2 (stereo not given) | inactive
Cc1cc(C)c(C#N)c(SCc2ccc3c(c2)OCO3)n1 | 0.115 (active)
CC(Sc1nc2ccccc2c(=O)n1Cc1ccco1)C(=O)c1ccccc1 (stereo not given) | inactive
Cc1nc(N2CCN(c3ccccn3)CC2)c2c(C)c(C(=O)Nc3ccc(F)c(Cl)c3)sc2n1 | inactive
Oc1ccc(/C=N/Nc2nc(-c3ccccc3F)nc3ccccc23)c(O)c1 | 0.143 (active)
COc1ccc(C(C)=O)cc1COc1ccc(Cl)c(C)c1 | 0.158 (active)
Cc1cccc(C)c1N1CCN(S(=O)(=O)N2CCCCC2)CC1 | 0.156 (active)
CC[n+]1cc(C)ccc1/C=C/c1ccc(N(C)C)cc1 | 0.106 (active)
O=C(NCCc1ccccc1)c1ccc2c(c1)N(Cc1ccccc1)CCS2 | 0.16 (active)
O=C(CC1NCCc2ccccc21)Nc1cccc(Cl)c1 (stereo not given) | inactive

Compound | thallium flux ratio (lower = more inhibition)
CCCCCCCCCCOC(=O)Cn1c(COc2cccc(OC)c2)[n+](C)c2ccccc21 | inactive
c1ccc(C(c2ccccc2)N2CCN(Cc3nnnn3C3CCCCC3)CC2)cc1 | 0.129 (active)
COc1ccc(S(=O)(=O)NCCCCOc2ccc(Cl)cc2)cc1 | 0.135 (active)
CC(=O)N1CCCc2cc(S(=O)(=O)N3CCCC(C(=O)N4CCN(c5cccc(Cl)c5)CC4)C3)ccc21 (stereo not given) | inactive
COc1cccc(CN(C)CC(O)COC(c2ccccc2)c2ccccc2C)c1 (stereo not given) | 0.146 (active)
COc1cccc(NC(=S)N(CCc2c(C)[nH]c3ccccc23)Cc2ccco2)c1 | 0.153 (active)
CSc1nccc(NC(=O)c2ccc(C(C)(C)C)cc2)n1 | inactive
CCN(CC)CCN(C(=O)c1cc(Cl)sc1Cl)c1nc2cc3c(cc2s1)OCO3 | 0.143 (active)
Cc1cccc2cc(CN(Cc3nnnn3Cc3ccccc3)C3CCCC3)c(=O)[nH]c12 | 0.139 (active)
CCCc1cc(C(=O)N2CCCC(CO)(CCCc3ccccc3)C2)n(C)n1 (stereo not given) | 0.152 (active)
COc1cccc(COc2ccc(N(C)S(=O)(=O)c3ccccc3)cc2)c1 | 0.109 (active)
COc1ccc(Nc2ncnc3sc(-c4ccccc4)cc23)c(OC)c1 | 0.124 (active)
COc1cccc(CNc2nc(C(F)(F)F)nc3ccccc23)c1 | 0.111 (active)
COc1cccc(/C=N/Nc2cc(C)nc(-c3ccccc3O)n2)c1O | 0.109 (active)
CC(=O)N(C1=C(Cl)C(=O)c2ccccc2C1=O)c1ccc(C(=O)O)cc1 | 0.11 (active)
CSCc1cc(N(C)C)nc(SCc2ccc(Cl)cc2Cl)n1 | 0.15 (active)
CC(C(=O)NCC1CCCCC1)N(C)Cc1cccc(Cl)c1 (stereo not given) | inactive
O=C(Oc1ccc(Br)cc1C(=S)N1CCOCC1)c1cccc([N+](=O)[O-])c1 | inactive
CCc1ccc2nc3sc(C(=O)Nc4nnc(CC)s4)c(N)c3cc2c1 | 0.108 (active)
CCCOc1ccc2c3c(c(=O)oc2c1OCCC)CCC3 | 0.158 (active)
COc1ccc(-c2nc(CCNC(=O)c3ccc(Br)o3)cs2)cc1 | inactive
CC(C)c1ccccc1OCC(O)CN(CC(O)COc1cccc2ccccc12)C(C)C (stereo not given) | inactive
N#Cc1cccc(NC(=O)COC(=O)c2ccccc2C(=O)c2ccc(Cl)c([N+](=O)[O-])c2)c1 | 0.153 (active)

Compound | thallium flux ratio (lower = more inhibition)
CC(=O)c1ccccc1OCc1ccc(C(=O)c2ccccc2)cc1 | 0.103 (active)
COc1ccc(Cl)cc1NC(=O)C(C)N1CCc2ccccc21 (stereo not given) | inactive
O=C(Nn1c(SCc2ccc([N+](=O)[O-])cc2)nc2ccccc2c1=O)c1ccc(F)cc1 | 0.136 (active)
Cc1ccc(NC(=S)N2CCCC(c3ccccc3)=N2)cc1 | inactive
COc1cc(/C=C(\C#N)c2nc3ccccc3[nH]2)ccc1O | 0.0933 (active)
CCCCC(=O)Nc1ccccc1N1CCN(c2ccc(F)cc2)CC1 | inactive
CCn1ncc(Br)c1C(=O)Nc1cc(C)ccc1F | inactive
O=C(Nc1cccc(Cl)c1)Nc1ccccc1NS(=O)(=O)c1cccs1 | 0.131 (active)
C=CCc1cc(S(=O)(=O)c2ccc(O)c(CC=C)c2)ccc1O | 0.155 (active)
O=C(N/N=C/c1cccc(OCc2ccccc2)c1)c1ccc(Br)o1 | inactive
Cc1cccc(C(=O)Nc2ccccc2N2CCN(c3ccc(F)cc3)CC2)c1 | 0.151 (active)
O=C(Nc1cccc(S(=O)(=O)Nc2ccc(Cl)cc2)c1)c1ccc2c(c1)OCCO2 | 0.136 (active)
C=CCSc1nnc(N2C(=O)C(O)=C(C(=O)c3ccco3)C2c2ccc(F)cc2)s1 (stereo not given) | 0.101 (active)
COc1cc(C(=O)Nc2oc(-c3ccccc3)c(-c3ccccc3)c2C#N)cc(OC)c1OC | inactive
O=C(c1cc(-c2ccc(O)cc2)on1)N1CCCc2ccccc21 | inactive
Cc1ccc(NC(=O)c2cc([N+](=O)[O-])ccc2Cl)c(O)c1 | inactive
c1ccc2c(NC3C4CC5CC(C4)CC3C5)nc(N3CCOCC3)nc2c1 (stereo not given) | 0.151 (active)
Cc1nonc1C1CCCN1C(=O)c1cc(COc2cccc(C(F)(F)F)c2)on1 (stereo not given) | inactive
N/C(Cc1ccc([N+](=O)[O-])cc1)=N\OC(=O)COc1ccc2ccccc2c1 | inactive
COC(=O)C1=C(C)N(C(C)c2ccccc2)C(=O)/C1=C\c1ccco1 (stereo not given) | 0.158 (active)
COc1ccc2c(c1)C(c1cccs1)=NNC(c1cccnc1)=N2 | inactive
O=C(NCCc1c[nH]c2ccccc12)c1cccc(Br)c1 | 0.159 (active)
N#Cc1nc(Cc2cccc3ccccc23)oc1NCc1ccc2c(c1)OCO2 | 0.152 (active)
